FLuc modulator – qHTS profiling assay for firefly luciferase inhibitor/activator using purifed enzyme and Km concentrations of substrates (counterscreen for miR-21 project); Luciferin 4-monooxygenase (Photinus pyralis), P08659; purified FLuc, Km substrates, luminescence inhibition; Potency, µM (series often up to 57.5 µM), hits mostly inhibitors; actives 6.9% (n = 360,000); AID 588342, 2011; note: nearly all actives have a fitted effect of over 55% in size
Target sequence (P08659 whole entry, looked up): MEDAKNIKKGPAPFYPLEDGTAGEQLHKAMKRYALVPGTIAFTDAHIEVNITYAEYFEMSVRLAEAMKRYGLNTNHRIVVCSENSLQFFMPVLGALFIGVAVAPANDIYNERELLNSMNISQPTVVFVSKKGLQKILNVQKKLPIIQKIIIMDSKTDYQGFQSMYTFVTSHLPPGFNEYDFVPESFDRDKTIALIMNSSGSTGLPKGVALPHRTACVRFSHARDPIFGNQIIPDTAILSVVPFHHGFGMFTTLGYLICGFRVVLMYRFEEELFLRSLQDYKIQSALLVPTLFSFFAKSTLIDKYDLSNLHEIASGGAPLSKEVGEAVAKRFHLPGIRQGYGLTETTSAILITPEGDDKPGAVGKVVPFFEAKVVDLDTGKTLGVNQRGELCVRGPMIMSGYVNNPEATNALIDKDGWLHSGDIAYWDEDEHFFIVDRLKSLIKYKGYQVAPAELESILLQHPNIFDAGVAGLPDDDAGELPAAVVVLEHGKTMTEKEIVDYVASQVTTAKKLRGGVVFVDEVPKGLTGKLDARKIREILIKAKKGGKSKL
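Purified P. pyralis luciferase (10nM final) with 10uM D-luciferin and 10uM ATP (Km levels) in 50mM Tris acetate pH 7.5, 10mM Mg acetate, 0.01% Tween-20, 0.05% BSA; qHTS 6-point titration, ~60 µM downward; luminescence read.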
SMN2 splice up – qHTS Assay for Enhancers of SMN2 Splice Variant Expression | HEK293 SMN2-luciferase splicing reporter, luminescence, 30-36 h | Potency, µM (series often up to 46.1 µM), most hits filed as activators | actives 2.8% (n = 210,000); note: nearly all actives have a fitted effect of over 55% in size
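qHTS luciferase splicing reporter: luminescence rises when SMN2 exon 7 is included in transfected HEK293 cells. Compound exposure lasted 30-36 h at 37C, with 4.5 mM final sodium butyrate as control, followed by a ONE-Glo read.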
ELG1 genotox – qHTS screen for small molecules that induce genotoxicity in human embryonic kidney (HEK293T) cells expressing luciferase-tagged ELG1 | Potency, µM (titrated, usually from 46 µM), actives largely listed as activators | actives 1.3% (n = 330,000) | HEK293T ELG1-luciferase reporter, luminescence, 16 h | AID 504466, 2011; note: nearly all actives have a fitted effect of over 60% in size
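After overnight (16 hr) compound treatment at 37 °C, ELG1-luciferase HEK293T cells were lysed with ONE-Glo; luminescence quantified 30 min later at room temperature.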
ELG1 repair inh – qHTS screen for small molecules that inhibit ELG1-dependent DNA repair in human embryonic kidney (HEK293T) cells expressing luciferase-tagged ELG1. HEK293T ELG1-luciferase reporter, luminescence, 16 h; DNA damage induced by 5-fluorouridine. Potency, µM (highest dose often 46.1 µM), usual class: inhibitors. actives 2.3% (n = 330,000). AID 504467, 2011; note: nearly all actives have a fitted effect of over 55% in size
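HEK293T cells expressing luciferase-tagged ELG1 (2,000/well) received 5-Fluorouridine plus compound or DMSO for 16 hr at 37 °C. Luciferase was read by ONE-Glo luminescence after 30 min at room temperature.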
Rab9 prom act – qHTS Assay for Rab9 Promoter Activators | Huh7 Rab9 promoter-luciferase reporter, luminescence, 24 h | Potency, µM (top dose mostly 9.22 µM), actives largely listed as activators | actives 2.8% (n = 320,000); note: nearly all actives have a fitted effect of over 60% in size
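Huh7 cells stably carrying Rab9 promoter–luciferase reporter, plated 1500 cells/well, compound added after 2 h and incubated 24 h at 37 °C; luciferase luminescence then read after 10 min with detection reagent.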
NPC1 prom act – qHTS Assay for NPC1 Promoter Activators; Huh7 NPC1 promoter luciferase reporter, 24 h; Potency, µM (top dose mostly 9.22 µM), usual class: activators; actives 2.4% (n = 320,000); note: nearly all actives have a fitted effect of over 60% in size
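NPC1 promoter–luciferase Huh7 cells; 24 h compound; luminescence.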
A number is an active result; i = inactive; ? = inconclusive; nt = no result given. Most compounds without a hit are left out; they make up all but 9.3% or so of the library. Calls come from the whole dose curve; as a rule, active = well fitted curve in the direction sought with a large enough effect; inconclusive = small, poorly fitted or top-dose-only effect, or another doubt; inactive = no such curve, though single readings can be large; an effect the other way counts as inactive or inconclusive.

SMILES	FLuc modulator	SMN2 splice up	ELG1 genotox	ELG1 repair inh	Rab9 prom act	NPC1 prom act
NC(=O)[C@@H]1CC2(CC(c3cccc(NC(=O)[C@H]4CCC(=O)N4)c3)=NO2)CN1C(=O)c1ccc(Cl)cc1 (stereo not given in full)	i	nt	i	i	i	i
CCc1ccc2c(c1)NC(c1ccc(OC)cc1)=NC(c1ccncc1)=N2	i	i	nt	nt	nt	nt
O=C(Nc1ccccc1C(=O)N/N=C/c1ccco1)c1ccc(F)cc1	8.5µM	i	i	i	i	i
Cc1c(C(=O)OCC(C)(C)CN(C)C)oc2ccccc12	19µM	i	?	?	i	i
O=c1[nH]c(-c2ccccc2)nnc1-c1ccccc1	16.9µM	nt	?	?	?	?
O=C(NCc1cccs1)c1nc2c(nnn2Cc2ccccc2Cl)c(=O)[nH]1	i	i	i	16µM	i	i
CC1CCCN(c2nc(NCc3ccco3)nc(N)c2[N+](=O)[O-])C1 (stereo not given)	i	i	i	i	i	i
COc1ccc(Nc2oc(-c3ccc(Cl)cc3)nc2C#N)cc1	2.7µM	14µM	?	?	?	?
Cc1ccc(NC(=O)C2CC(=O)N/C(=N/NC(=O)c3ccc(C)cc3)S2)cc1 (stereo not given)	?	i	i	i	i	i
C/C(=N\NC(=O)c1ccc(CSc2nncn2C)cc1)c1cccs1	23.9µM	12.6µM	?	?	3.55µM	?
COc1ccccc1NS(=O)(=O)c1ccc(O)cc1	i	i	i	i	i	i
O=c1[nH]c2cc3c(cc2cc1C(c1nnnn1Cc1ccccc1)N1CCCc2ccccc21)OCO3 (stereo not given)	i	i	i	0.65µM	i	i
Cc1ccc(NC(=O)C(=S)NCc2ccco2)cc1	6µM	i	?	?	2.8µM	?
CC1=NN(C(N)=S)C(=O)C1N=Nc1ccc(C)c(Br)c1 (stereo not given)	1.7µM	nt	5.2µM	?	1.3µM	1.8µM
Cc1cccc(C)c1NC(=O)c1cnn(-c2ccccc2)c1C	i	nt	i	i	i	i
COC(=O)Cc1c(C)nc2nc(-c3ccc(C)cc3)[nH]n2c1=O	8.5µM	i	?	?	i	i
COc1ccc(OCc2nn3c(Cn4cnc5ccccc54)nnc3s2)cc1	?	i	i	23µM	i	i
CCN(C(=O)c1ccc(S(=O)(=O)N2CCOCC2)cc1)C1CCS(=O)(=O)C1 (stereo not given)	i	nt	i	i	i	i
O=C(Nc1ccccc1)Nc1ccc2c(c1)CCC2	2.7µM	nt	?	?	3.5µM	2.5µM
c1ccc(-c2noc(CC3CCCCC3)n2)nc1	9.5µM	nt	?	?	1.1µM	3.5µM
Cc1nnc(Sc2nc3ccccc3o2)c2ccccc12	19µM	nt	i	?	i	i
Cc1ccc(NC(=O)OCc2cccs2)cc1	5.36µM	nt	2.91µM	?	1.12µM	1.58µM
CC(C)(C)C(=O)c1cnc(Nc2ccccc2Cl)s1	2.4µM	13µM	nt	nt	nt	nt
Cc1ccc(NC(=O)CN2CCCN(Cc3ccccc3Cl)S2(=O)=O)c(C)c1	i	nt	nt	nt	nt	nt
Nc1ncccc1OCc1ccc(Br)cc1	17µM	?	i	?	2.2µM	?
SMILES	FLuc modulator	SMN2 splice up	ELG1 genotox	ELG1 repair inh	Rab9 prom act	NPC1 prom act
COc1ccccc1NS(=O)(=O)c1ccc2oc(SC(C)C(=O)N3CCNC3=O)nc2c1 (stereo not given)	nt	nt	i	26µM	i	i
Cc1c([N+](=O)[O-])c(C(=O)Sc2ccc(Br)cc2)nn1C	17µM	nt	i	?	i	i
Cc1cc(C(=O)Nc2ccncc2)c2ccccc2n1	i	nt	i	23µM	i	i
CCCNC(=O)c1csc(Nc2cccc3ccccc23)n1	?	nt	i	i	i	i
Cc1ccc(NC(=S)Nc2ccccn2)cc1C	16.9µM	nt	i	?	?	i
O=C(NCc1ccco1)c1ccc(C(F)(F)F)cc1	i	i	i	i	i	i

From PubChem BioAssay
